HIF act: HIF pathway transcriptional activation. U2OS HRE-luciferase reporter, luminescence; normalized: DMSO 0%, desferrioxamine 100%. activation, % at 7.5 µM (by protocol). 0.32% of 300,000 active;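 active = mean activation of at least 10% of the iron chelator positive control signal, with at least half of replicates also reaching 10%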
HSP90 inh: inhibitors of HSP90 luciferase refolding in rabbit reticulocyte lysate; luciferase refolding luminescence, 3 h; 0.91% of 290,000 active; AID 1789; inhibition, % at 5.6 µM;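 active = inhibition above the screen-wide mean plus 3 SD, computed separately per campaign, cut at about 16% in these data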;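 note: 0% = DMSO wells and 100% = 60 µM geldanamycin wells; inhibitors lower the luminescence because luciferase stays unfolded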
HSF1 inhib: HSF1 inhibition; NIH3T3-HGL HSE-luciferase, MG132-induced, luminescence 8 h; stronger effect = lower value; activity change, negative = inhibition, % at 7.5 µM (by protocol); 0.77% of 300,000 active;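 active = more than half of replicate wells show activity change below -50%, luminescence cut by over half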;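 note: luciferase reports HSF-1 transcriptional activity via heat shock element; 0% = median of DMSO wells and -100% = zero luminescence signal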
ARNT-TACC3 inh: ARNT/TACC3 interaction disruption | AlphaScreen His-ARNT PAS-B/GST-TACC3 binding, luminescence; TACC3 fragment carries E629A point mutation | inhibition, % at 9.99 µM | 0.66% of 390,000 active;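 active = mean inhibition of replicates at least 50% and at least half of replicates each reaching 50%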;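 note: 0% = complete ARNT plus TACC3 wells and 100% = ARNT alone without TACC3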
HSF-1 act: increases HSF-1 driven luciferase reporter signal; NIH3T3-HGL HSF-1 luciferase reporter, MG132, 8 h; 100% = twice DMSO control signal; activation, % at 9 µM; 1.7% of 300,000 active; AID 504408;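 active = mean replicate activation of at least 50% with a set share of replicates each reaching 50%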;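 note: 0% = median of the neutral control wells and 100% = twice that signal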
An asterisk follows results filed as active; ? = inconclusive; . = no result given. Compounds with a hit are over-represented: about 3.1% of the library has one in this group of screens.

SMILES	HIF act	HSP90 inh	HSF1 inhib	ARNT-TACC3 inh	HSF-1 act
O=C(N[C@@H]1CC[C@@H](CCNC(=O)c2ccccc2F)O[C@H]1CO)c1ccc2c(c1)OCO2	.	.	.	-6	.
O=C(NNC(=S)Nc1cccc2ccccc12)c1cccc(Br)c1	4	0	17	29*	35
C[C@H]1CCCCO[C@H](CN(C)C(=O)c2ccncc2)[C@@H](C)CN([C@@H](C)CO)C(=O)c2cc(NS(=O)(=O)c3ccc(F)cc3)ccc2O1	.	.	.	-5	.
C[C@@H]1CCCCO[C@H](CN(C)S(=O)(=O)c2ccccc2)[C@H](C)CN([C@@H](C)CO)C(=O)c2cc(NS(=O)(=O)c3cn(C)cn3)ccc2O1	.	.	.	0	.
COc1cc2ccccc2cc1C(=O)NNC(=O)c1ccccc1O	12*	-6	-4	-5	2
CC(Cc1cnccn1)NC(=O)c1cc(COc2ccc(F)cc2F)on1 (stereo not given)	0	-5	-1	-1	4
COc1c(OC(C)=O)ccc(/C=C/c2ccc3cccc(OCc4ccccc4)c3n2)c1[N+](=O)[O-]	4	14	45	-2	61*
C[C@@H]1CCCCO[C@H](CN(C)C(=O)Nc2ccc(F)cc2)[C@H](C)CN([C@H](C)CO)C(=O)c2cc(NS(=O)(=O)c3cccs3)ccc2O1	.	.	.	-19	.
Cc1ccc(O)c(NC(=O)Cc2ccc3ccccc3c2)c1	0	-1	142	0	161*
COc1ccc(NC(=O)N(C)C[C@@H]2Oc3ccc(NC(=O)Cn4cnnn4)cc3C(=O)N([C@@H](C)CO)C[C@H]2C)cc1	.	.	.	-12	.
Cc1cccc(OCC(=O)O/N=C(\N)c2ccccn2)c1	3	0	27	-2	45
Cc1ccc(S(=O)(=O)N(C)c2c(C)ccc(S(=O)(=O)N3CCN(C)CC3)c2C)cc1	0	-3	-60*	15	-70
Cc1ccc(NC(=O)CN(C)S(=O)(=O)c2ccc3c(c2)n(C)c(=O)c(=O)n3C)cc1	0	3	-5	0	7
Cc1cc([N+](=O)[O-])nn1Cc1ccc(C(=O)N/N=C/c2ccc(O)cc2O)cc1	21*	-4	-2	38	-2
Cc1nc2cc(-c3ccccc3)sc2c(=O)n1N	?	49*	-53*	3	-58
COc1ccc(C2=NN(C(=O)c3ccco3)C(c3ccco3)C2)cc1OC (stereo not given)	3	1	32	.	62*
CCOC(=O)N1CCC(N2C(=O)c3ccccc3C2Nc2cc(C(=O)OC)cc(C(=O)OC)c2)CC1 (stereo not given)	0	1	-78*	-5	-82
Cc1noc(C)c1S(=O)(=O)Nc1ccc2c(c1)C(=O)N([C@H](C)CO)C[C@@H](C)[C@H](CN(C)Cc1ccncc1)OCCCC[C@@H](C)O2	.	.	.	-1	.
COC(=O)c1sccc1N/N=C/c1cccc(Oc2ccccc2)c1	0	17*	-39	5	-53
CCC(=O)N1CCCCN2[C@H](CO)[C@H](c3ccc(C#Cc4ccccc4)cc3)[C@@H]2C1	.	.	.	10	.
CCCOc1ccc(/C=N/Nc2cccc([N+](=O)[O-])c2)c(O)c1	4	1	17	0	6
C=CCn1c(C)cc(C(=O)CSc2nc(N)cc(N)n2)c1C	0	1	27	1	66*
CN(C)CCCNC(=O)C[C@H]1CC[C@@H]2[C@H](COc3ccc(NC(=O)c4cccc(F)c4)cc3C(=O)N2C)O1	.	.	.	-2	.
CCCC#Cc1cnc2c(c1)C(=O)N([C@@H](C)CO)C[C@@H](C)[C@@H](CN(C)S(=O)(=O)c1ccccc1)O2	.	.	.	-3	.
CCC(=O)OCCNc1cc(Sc2nc3ccccc3s2)c2nonc2c1[N+](=O)[O-]	0	4	31	9	85*
SMILES	HIF act	HSP90 inh	HSF1 inhib	ARNT-TACC3 inh	HSF-1 act
Cc1ccc(-c2nc(NCCCO)c3ccccc3n2)cc1	1	-2	-3	-3	-10
CCNC(=O)Nc1ccc2c(c1)C(=O)N(C)[C@@H]1CC[C@H](CC(=O)N[C@@H](C)c3ccccc3)O[C@H]1CO2	.	.	.	1	.
COCc1cc(C)nc(SCC(=O)Nc2ccccc2N2CCOCC2)c1C#N	0	2	25	-3	65*
CNC(=O)C[C@H]1CC[C@@H]2[C@H](COc3ccc(NC(=O)NCc4ccccc4)cc3C(=O)N2C)O1	.	.	.	3	.
C[C@@H]1CN([C@H](C)CO)C(=O)c2cc(NC(=O)Cc3ccccc3)ccc2O[C@@H](C)CCCCO[C@@H]1CN(C)Cc1ccc2c(c1)OCO2	.	.	.	-1	.
O=[N+]([O-])c1ccc(N=NN(CCO)CCO)cc1	0	0	-6	.	3
COc1ccc(NC(=O)N(C)C[C@H]2Oc3ccc(NS(=O)(=O)c4c(C)noc4C)cc3C(=O)N([C@@H](C)CO)C[C@@H]2C)cc1	.	.	.	-4	.
CC(C)NC(=O)N(C)C[C@@H]1Oc2cc(C#C[C@H](C)O)ccc2S(=O)(=O)N([C@H](C)CO)C[C@H]1C	.	.	.	-2	.
NCCCCCc1nnc(SCC(=O)Nc2cccc(Cl)c2)o1	0	4	-4	.	0
CN(C)CC(=O)Nc1ccc2c(c1)[C@@H]1C[C@@H](CC(=O)NC3CCCCC3)O[C@@H](CO)[C@@H]1O2	.	.	.	21	.
Cc1cc(C(=O)O)oc(=O)c1	219*	2	-5	-8	2
O=C1CN(c2ccccc2)C(=O)N1	48*	5	-15	-29	-27
CCOCCCNC(=S)Nc1ccc2nc(N3CCOCC3)cc(C)c2c1	-34	4	76	-8	125*
COC(=O)C(=C/C(C)=C/c1cccs1)C(=O)OC	0	1	32	-6	66*
C[C@@H]1CCCCO[C@@H](CN(C)C(=O)Nc2ccc(C(F)(F)F)cc2)[C@@H](C)CN([C@@H](C)CO)C(=O)c2cc(N(C)C)ccc2O1	.	.	.	-2	.
CN(C)S(=O)(=O)c1cccc(NC(=O)COC(=O)/C=C/c2ccc([N+](=O)[O-])cc2)c1	0	2	20	-6	63*
O=C(C[C@H]1CC[C@@H]2[C@H](COC[C@@H](O)CN2C(=O)Nc2ccc(Cl)c(Cl)c2)O1)NCc1ccc(Cl)cc1	.	.	.	8	.
Cc1ccc(CN(C)C(=O)C2CCC(=O)N(CCc3ccccc3)C2)o1 (stereo not given)	2	1	114	1	195*
COc1cccc(-c2ccc3c(c2)O[C@H](CN(C)C(=O)C2CCOCC2)[C@H](C)CN([C@@H](C)CO)S3(=O)=O)c1	.	.	.	-1	.
CCOc1ccc2nc(NC(=O)Nc3ccccc3)sc2c1	5	2	29	-1	74*
CCn1ncc(C2=NOC(C(=O)Nc3ccc4c(c3)OCO4)C2)c1C (stereo not given)	110*	0	0	-2	-3
O=c1[nH]c(C2CCN(S(=O)(=O)c3cccc(Cl)c3)CC2)nc2c1nnn2Cc1ccccc1	-1	6	7	0	41
COc1ccc2nc(NC(=O)CSc3nccc(C)n3)sc2c1	39*	5	-10	-1	8
Cc1ccc(S(=O)(=O)NNC(=O)C(=O)NNc2ccccn2)cc1	0	0	-3	63*	16
CCCn1nc([N+](=O)[O-])c(C(C#N)c2nc3ccccc3s2)c(Cl)c1=O (stereo not given)	0	0	46	12	60*
COc1cc(NS(=O)(=O)c2ccc(NC(=S)Nc3ccccc3)cc2)nc(OC)n1	1	1	-2	5	-8
C/C(=N\OCc1ccc(C#N)cc1)c1ccccc1	5	2	41	-34	?
